# Most compounds without a hit are left out; they make up all but 7.9% or so of the library.
# Shh pathway inh = Hedgehog pathway signaling inhibitors, primary screen, luminescence, Shh-LIGHT2 cells, Gli-luciferase | Shh-LIGHT2 Gli-luciferase reporter, 30 h | inhibition, % (no concentration beside the values) | actives 2.1% (n = 22,000);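 active means mean inhibition across valid replicates above about 65%, limit read from the data; inconclusive means mean under the limit, yet half or more replicates past it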;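 further: pathway switched on by Shh-conditioned medium diluted 1 in 25 in low serum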
# NOMO-1 viab = NOMO-1 AML cell viability reduction, primary screen, STK33 inhibitor project, CellTiter-Glo luminescence; NOMO-1 AML viability, 72 h; inhibition, % (test concentration not listed); actives 7.5% (n = 37,000); AID 2330, 2010; in the data active means inhibition above about 80%; inconclusive means no clear call, values can overlap the other calls
# MITF inhib = inhibitors of MITF, primary screen, MITF inhibitor project, cell-based, luminescence | actives 0.28% (n = 37,000) | inhibition, % (no concentration beside the values) | AID 2240, 2010 | TRPM1 promoter luciferase, 24 h; in the data active means inhibition above about 85%; inconclusive means no clear call, values can overlap the other calls; inactive means below about 68%;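 further: human melanocyte line stably carrying TRPM1 promoter luciferase reporter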
# Starred values were filed as active, the others as inactive; ? = inconclusive; · = not tested or not shown.
SMILES,Shh pathway inh,NOMO-1 viab,MITF inhib
C[C@@H]1CN([C@@H](C)CO)C(=O)Cc2cc(NC(=O)Nc3cccc4ccccc34)ccc2O[C@@H]1CN(C)Cc1ccncc1,15,82*,-3
COC(=O)c1ccc(NC(=O)CSc2nc3ccccc3c(=O)n2-c2ccc(Cl)cc2)cc1,·,21,1
CCc1cccc2c(C(C(=O)c3ccccc3)c3c[nH]c4c(CC)cccc34)c[nH]c12,27,111*,44
C[C@H](CO)N1C[C@H](C)[C@@H](CN(C)Cc2ccc(-c3ccccc3)cc2)Oc2c(NC(=O)C3CC3)cccc2C1=O,31,89*,37
C[C@@H]1CN([C@H](C)CO)C(=O)c2cc(NC(=O)Nc3ccccc3)ccc2O[C@H]1CN(C)C(=O)NC1CCCCC1,·,-8,-1
COC(=O)c1ccc(-n2c(CCC(=O)O)ccc2-c2ccc(Br)cc2)cc1,·,19,10
C[C@H]1CN([C@@H](C)CO)C(=O)c2cc(NC(=O)Nc3cccc4ccccc34)ccc2O[C@@H]1CN(C)Cc1ccncc1,·,7,11
O=C(c1ccccc1)c1cc(Cl)ccc1NS(=O)(=O)c1ccccc1[N+](=O)[O-],·,-6,27
C[C@@H]1CN([C@H](C)CO)C(=O)c2cc(NC(=O)Cc3cn(C)c4ccccc34)ccc2O[C@H]1CN(C)Cc1ccc(C(=O)Nc2ccccc2N)cc1,·,23,7
C[C@H]1CN([C@@H](C)CO)C(=O)c2cccc(NC(=O)c3nc4ccccc4s3)c2O[C@@H]1CN(C)S(=O)(=O)c1ccc(F)cc1,1,62,12
COc1ccc(S(=O)(=O)Nc2cccc3c2O[C@@H](CN(C)C(=O)Nc2ccccc2)[C@H](C)CN([C@H](C)CO)C3=O)cc1,16,20,6
C[C@@H]1CCCCO[C@@H](CN(C)Cc2ccc(C(=O)Nc3ccccc3N)cc2)[C@@H](C)CN([C@H](C)CO)C(=O)c2cc(NC(=O)Nc3ccc(F)cc3)ccc2O1,·,111*,-16
C[C@H]1CN([C@@H](C)CO)C(=O)c2cccc(NC(=O)C3CCCCC3)c2O[C@@H]1CN(C)C(=O)Nc1ccc(C(F)(F)F)cc1,-21,15,3
COc1cc(S(=O)(=O)n2nnc3ccccc32)c(OC)cc1Cl,·,30,43
Cc1ccc(C(=O)CSc2nnc(-c3ccco3)o2)o1,·,22,-53
CN(C)CCCN1C(=O)C(=O)C(C(=O)c2ccco2)C1c1ccc([N+](=O)[O-])cc1 (stereo not given),·,-26,-9
COC(=O)c1ccc(Cl)c(NC(=O)CN(c2ccccc2Br)S(C)(=O)=O)c1,·,95*,8
Cc1[nH]n2c(=O)c3c(nc2c1-c1ccccc1)CCC3,-18,106*,20
COC(=O)C1CCCN1S(=O)(=O)c1ccccc1 (stereo not given),-8,93*,-3
C[C@H](CO)N1C[C@H](C)[C@H](CN(C)Cc2ccc(Oc3ccccc3)cc2)Oc2c(NC(=O)Nc3ccc(F)cc3)cccc2C1=O,-20,32,9
COc1ccc(-n2ncc(NC(=O)Nc3ccc4c(c3)OCCCO4)c2C)cc1,?,3,-13
C[C@H]1CN([C@@H](C)CO)C(=O)c2cc(NS(=O)(=O)c3cccs3)ccc2O[C@H]1CN(C)C(=O)Nc1cccc2ccccc12,26,-2,0
CCOc1ccccc1Nc1nc(N)nc(CN2CCCCC2C)n1 (stereo not given),·,28,15
COc1cc([C@@H]2c3cc4c(cc3[C@H](O)[C@H]3COC(=O)[C@H]23)OCO4)cc(OC)c1OC,91*,113*,61
Cc1noc(C)c1NC(=O)N(C)C[C@H]1Oc2ccc(NC(=O)Nc3ccc4c(c3)OCO4)cc2C(=O)N([C@@H](C)CO)C[C@H]1C,14,19,-9
SMILES,Shh pathway inh,NOMO-1 viab,MITF inhib
COc1cc(/C(C)=C/C(C)O)oc(=O)c1C (stereo not given),1,17,16
NC(=O)N/N=C/c1ccc([N+](=O)[O-])o1,5,50,-2
C[C@H]1CN([C@@H](C)CO)C(=O)c2cccc(NC(=O)Nc3cccc4ccccc34)c2O[C@H]1CN(C)Cc1ccc(C(=O)Nc2ccccc2N)cc1,·,128*,15
C[C@@H]1CN([C@H](C)CO)C(=O)c2cc(NC(=O)Nc3ccc(C(F)(F)F)cc3)ccc2O[C@@H]1CN(C)Cc1ccccc1,·,89*,-5
C=CCN1C(=O)/C(=C/c2cc(C)n(CCOC)c2C)C(=O)NC1=S,3,10,22
C[C@@H]1CN([C@H](C)CO)C(=O)Cc2cc(NC(=O)NC3CCCCC3)ccc2O[C@@H]1CN(C)Cc1ccccc1,19,42,11
COc1ccc(OC)c(NC(=O)C2=C(C)NC(=O)NC2c2ccc(OC)cc2OC)c1 (stereo not given),·,-21,-22
C[C@H]1CN([C@@H](C)CO)C(=O)Cc2cc(NS(=O)(=O)c3cccs3)ccc2O[C@@H]1CN(C)Cc1ccc2c(c1)OCO2,0,21,-16
Cc1noc(C)c1S(=O)(=O)Nc1cccc2c1O[C@H](CN(C)Cc1ccc(C(=O)O)cc1)[C@@H](C)CN([C@H](C)CO)C2=O,-20,-6,0
Cc1ccc(Oc2ccc(NC(=O)CCCC(=O)O)cc2)cc1C,·,-13,-30
C[C@H]1CN([C@@H](C)CO)C(=O)c2cc(NC(=O)Nc3ccccc3)ccc2O[C@H]1CN(C)Cc1ccc(Cl)c(Cl)c1,21,100*,28
N#Cc1cc2c(OCC(O)CN3CCN(C(c4ccccc4)c4ccccc4)CC3)cccc2[nH]1 (stereo not given),103*,116*,99*
S=c1[nH]nc(CSCc2cccc3ccccc23)n1C1CCCCC1,69*,24,18
C[C@@H]1CN([C@@H](C)CO)C(=O)Cc2cc(NC(=O)CCC(F)(F)F)ccc2O[C@@H]1CN(C)Cc1ccccc1,-19,13,-3
COc1ccc(NC(=O)COc2cc(C)c(Br)cc2C)c([N+](=O)[O-])c1,·,-8,-7
COC(=O)c1ccccc1NC(=O)Cn1c(C(F)(F)F)nc2ccccc21,·,14,-2
Cc1ccc(C(C)C)c(OCc2ccc(C(=O)Nc3sc4c(c3C#N)CCCC4)o2)c1,·,-1,-15
CCOC(=O)c1c(NC(=O)c2cc(S(=O)(=O)N3CCOCC3)ccc2OC)sc2c1CCC2,·,34,4
C[C@@H]1CN([C@@H](C)CO)C(=O)c2cccc(NC(=O)Nc3ccccc3)c2O[C@H]1CN(C)Cc1ccc(Oc2ccccc2)cc1,-109,113*,58
COc1ccc(CNC(=O)Nc2ncc([N+](=O)[O-])s2)cc1,49,39,87*
C=CC1(C)C[C@H](OC(=O)C(C)CO)[C@H]2C(=C)C(=O)O[C@@H]2C1C(=C)CO (stereo not given in full),32,115*,5
